Hits are enriched below; roughly 1.3% of the tested compounds scored in any of these assays.
Giardia FBPA inh = qHTS Assay for Inhibitors of Fructose-1,6-bisphosphate Aldolase from Giardia Lamblia; A8B2U2; purified Giardia FBPA; Potency, µM (top dose mostly 59.6 µM), for inactives: top-dose activity, negative = inhibition, actives largely listed as inhibitors; hit rate 0.71% among 290,000; further: nearly all actives have a fitted effect of over 55% in size
Target sequence (A8B2U2 whole entry, looked up): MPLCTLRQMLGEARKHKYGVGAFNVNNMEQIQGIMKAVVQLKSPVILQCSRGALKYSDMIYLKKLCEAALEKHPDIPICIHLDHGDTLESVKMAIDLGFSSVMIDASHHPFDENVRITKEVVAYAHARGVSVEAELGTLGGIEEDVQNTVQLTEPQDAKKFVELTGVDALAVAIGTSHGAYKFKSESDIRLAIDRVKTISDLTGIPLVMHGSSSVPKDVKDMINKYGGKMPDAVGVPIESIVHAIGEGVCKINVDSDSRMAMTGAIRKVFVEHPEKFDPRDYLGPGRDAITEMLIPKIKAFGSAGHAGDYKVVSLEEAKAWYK
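40 nM FBPA preincubated 10 min at RT with compound (up to 57.5 uM final), then substrate plus GAPDH/TPI/NAD/arsenate coupling and diaphorase/resazurin added. Fluorescence read after 20 min at RT, 525/598 nm.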
AmpC inh detg = qHTS Inhibitors of AmpC Beta-Lactamase (assay with detergent). AmpC hydrolysis of nitrocefin, absorbance 480 nm, 0.01% Triton. P00811. hit rate 0.041% among 370,000. Potency, µM (series often up to 114 µM), without a hit: at the highest dose activity change, negative = inhibition, actives largely listed as inhibitors;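 further: 0% = no-compound wells and -100% = no-enzyme wells; nearly all actives have a fitted effect of over 25% in size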
Target sequence (P00811 whole entry, looked up): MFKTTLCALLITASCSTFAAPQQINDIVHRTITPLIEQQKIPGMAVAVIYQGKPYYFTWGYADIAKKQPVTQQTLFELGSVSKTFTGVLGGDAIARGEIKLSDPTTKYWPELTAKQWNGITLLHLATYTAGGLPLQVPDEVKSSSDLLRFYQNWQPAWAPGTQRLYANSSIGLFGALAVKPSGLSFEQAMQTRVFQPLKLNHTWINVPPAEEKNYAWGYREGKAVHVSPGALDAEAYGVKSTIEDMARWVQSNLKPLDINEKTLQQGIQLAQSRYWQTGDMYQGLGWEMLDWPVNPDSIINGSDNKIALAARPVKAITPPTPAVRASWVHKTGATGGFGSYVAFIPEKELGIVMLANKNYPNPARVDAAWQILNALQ
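AmpC (5.3 nM in the dispensed reagent) in 20 mM phosphate pH 7.0 with 0.01% (detergent screen) or 0.0001% Triton X-100 was preincubated with compounds for 15 min at room temperature. Nitrocefin was then added from an 800 uM solution, and hydrolysis was followed at 480 nm.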
AMA1 RON2 block = qHTS for Inhibitors of AMA1-RON; Towards Development of Antimalarial Drug Lead: Primary Screen | hit rate 0.2% among 360,000 | Potency, µM (top dose mostly 58.2 µM), without a hit: at the top dose activity change, negative = inhibition, usual class: inhibitors | AlphaScreen AMA1-biotinylated RON2 peptide binding | Plasmodium falciparum AMA1 (3D7) - RON2 peptide interaction;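 further: 0% = vehicle wells and -100% = peptide control; nearly all actives have a fitted effect of over 45% in size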
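AMA1 (3D7) with his tag at 25 nM final met compounds first, then biotinylated RON2 peptide at 25 nM; detection used donor plus acceptor beads, 10 µg/mL apiece, read by AlphaScreen after 30 min at room temperature.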
LmPK inh = qHTS Assay for Inhibitors of Leishmania Mexicana Pyruvate Kinase (LmPK); hit rate 0.37% among 290,000; purified LmPK, Kinase-Glo ATP luminescence, 1 h; AID 1721, 2009; Potency, µM (titrated, usually from 57.5 µM), for the others: top-dose activity change, negative = inhibition, usual class: inhibitors
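0.1 nM LmPK, 0.5 mM PEP, 0.1 mM ADP; 50 mM imidazole pH 7.2, 7 mM MgCl2, 50 mM KCl; 1 h RT. Kinase-Glo luminescence readout, normalized to no-enzyme (full inhibition) and uninhibited wells.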
AmpC no deterg = qHTS Inhibitors of AmpC Beta-Lactamase (assay without detergent). AmpC nitrocefin hydrolysis, absorbance 480 nm, 0.0001% Triton. Potency, µM (doses to about 57.1 µM), inactives show top-dose activity change, negative = inhibition, actives largely listed as inhibitors. hit rate 0.52% among 330,000;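 further: plate controls were no compound for no effect and no enzyme for full effect; nearly all actives have a fitted effect of over 20% in size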
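AmpC (5.3 nM in the dispensed reagent) in 20 mM phosphate pH 7.0 with 0.01% (detergent screen) or 0.0001% Triton X-100 was preincubated with compounds for 15 min at room temperature. Nitrocefin was then added from an 800 uM solution, and hydrolysis was followed at 480 nm.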
Numbers without * were called inactive; ? = inconclusive; . = no result given; [ ] = another dose, or the depositor's remark. The call rests on the fitted dose curve; in most records, active means well fitted curve in the direction sought with a large enough effect; inconclusive means small, poorly fitted or top-dose-only effect, or another doubt; inactive means no such curve, though single readings can be large; an effect the other way counts as inactive or inconclusive. Unless noted, on the % scale 0 is the no-effect control and ±100 the full control effect; potency means the concentration at half of the fitted maximal effect.

SMILES	Giardia FBPA inh	AmpC inh detg	AMA1 RON2 block	LmPK inh	AmpC no deterg
CCn1c(=O)cc(OCC(=O)N(C)c2ccc(OC)cc2)c2ccccc21	.	10%	.	.	.
Cn1c(SCC(=O)Nc2ccccc2F)nnc1-c1cccnc1	1%	?	-1%	0%	-4%
Cc1ccc(-c2nc3ccccc3nc2-c2ccccc2)cc1	4%	4%	15%	2%	3%
O=C(N/N=C/c1ccc2c(c1)OCO2)c1ccc(Cl)cc1Cl	-4%	-8%	0%	4%	-50%
CC(=O)NC(CCS(C)(=O)=O)C(=O)Nc1ccccc1Cl (configuration not stated)	1%	1%	0%	-5%	-4%
CCc1cc(-c2n[nH]c(=S)n2C(C)c2ccccc2)cs1 (configuration not stated)	16%	-3%	22%	14µM*	-8%
CCOc1ccc(C(=O)NCCn2cc(SCC(=O)Nc3ccc4c(c3)OCCO4)c3ccccc32)cc1	.	0%	.	.	.
N/C(=N\OC(=O)c1cccc2ccccc12)c1ccccn1	-3%	3%	28%	-20%	-29%
COc1ccc(C(=O)Nc2ccccc2C(=O)N/N=C/c2ccccn2)cc1OC	?	0%	38%	?	8%
CCc1ccccc1OCC(=O)Nc1ccc(S(N)(=O)=O)cc1	1%	2%	5%	-2%	-27%
O=C(c1ccc2nc(N3CCCCC3)sc2c1)N1CCN(Cc2ccc3c(c2)OCO3)CC1	-1%	?	?	6%	32µM*
Cc1cccc(/C(N)=N/OC(=O)c2ccco2)c1	5%	-11%	10%	16µM*	-19%
N#CCC(=O)Nc1ccc(C(=O)OC(C(=O)Nc2cc(C(F)(F)F)ccc2Cl)c2ccccc2)cc1 (configuration not stated)	.	0%	-7%	.	7.1µM*
NS(=O)(=O)c1ccc(N=Nc2ccc(=O)[nH]c2O)cc1	5.6µM*	0%	-20%	16%	-24%
CN(CCc1ccccc1)C(C(=O)Nc1ccc2c(c1)OCCO2)C1CC1 (configuration not stated)	.	.	4%	.	.
COc1ccc(C)cc1NC(=O)C(Sc1nnc(Nc2ccccc2F)s1)c1ccccc1 (configuration not stated)	0%	-8%	-17%	3%	3.5µM*
Cn1c(/N=C/c2ccc3c(c2)OCO3)nc2ccccc21	-24%	-12%	2%	13µM*	-4%
CC(Oc1ccccc1)C(=O)NC1C(=O)N2C1SC(C)(C)C2C(=O)O (configuration not stated)	-2%	35µM*	0%	0%	?
CC(=O)Nc1cnc(NC(=O)c2cccc(F)c2)cc1C	-8%	?	0%	-18%	-2%
Cc1[nH]n(-c2ccc([N+](=O)[O-])cc2)c(=O)c1C=NCCN1CCN(C(=O)c2ccccc2)CC1	4%	-1%	4%	28µM*	39%
O=C(O)c1cccc2c1Cc1cc(Cl)ccc1-2	.	.	-14%	.	.
CCN(CC)S(=O)(=O)c1cccc(C(=O)N/N=C/c2ccc(O)c(O)c2O)c1	4.5µM*	-9%	-6%[11.6 µM]	0%	20µM*
CCN(CC)c1ccc(S(=O)(=O)N2CCOCC2)cc1NC(=O)CNCc1ccccc1	?	6%	-1%	-2%	151%
COc1cccc2c(=O)c3cccc(N)c3[nH]c12	1.8µM*	-11%	0%[11.6 µM]	-14%	-6%
Cc1ccc(NC(=O)/C(C#N)=C/c2cc(C)n(-c3ccc(Br)cc3)c2C)cc1C	.	10%	.	.	.
SMILES	Giardia FBPA inh	AmpC inh detg	AMA1 RON2 block	LmPK inh	AmpC no deterg
O=C(Nc1cccc(-n2cnnn2)c1)c1ccoc1COc1ccc(Cl)cc1	.	-10%	-8%	-5%	7.1µM*
O=C(Nc1ccncc1)C1CCCN(S(=O)(=O)c2cccc3cccnc23)C1 (configuration not stated)	1%	?	0%	8%	45µM*
COC(=O)c1cc(NC(=O)C2COc3ccccc3O2)cc(C(=O)OC)c1 (configuration not stated)	-3%	3%	10%	4%	0.22µM*
Oc1cccc(C=Nc2cccc3ccccc23)c1O	?	-10%	?	-30%	-53%
O=C(O)c1cc(O)c2c(c1)[C@H]([C@H]1c3cc(C(=O)O)cc(O)c3C(=O)c3c(O[C@@H]4O[C@H](CO)[C@@H](O)[C@H](O)[C@H]4O)cccc31)c1cccc(OC3O[C@H](CO)[C@@H](O)[C@H](O)[C@H]3O)c1C2=O (some centres not stated)	.	4%	0.89µM*	.	1µM*
C/C(=N\NC(=O)CNc1cccc2ccccc12)c1ccccc1	1%	4%	0%	-7%	-18%
O=C(Nc1ccc(N2CCCCC2)cc1)c1ccccn1	-2%	-10%	0%	7.9µM*	-5%
Cc1ccc(NC(=O)CN(C)S(=O)(=O)c2cccc3nsnc23)cc1	-1%	-1%	6%	-1%	0.16µM*
COc1ccc(-c2nc3ccccc3c(=O)n2CCN2CCOCC2)cc1	0%	-14%	-6%	-3%	-3%
O=C(Nc1ccc(N2CCOCC2)c(Cl)c1)c1ccc2c(c1)OCCO2	8%	-15%	6%	-22%	-4%
O=c1cc[nH]c(=S)[nH]1	16µM*	.	.	.	.
Cc1cc2ncc(C(=O)Nc3ccsc3C(=O)O)c(C)n2n1	-9%	2%	15%	25µM*	-16%
CN(CCOc1ccccc1)CC(=O)Nc1cccc(Br)c1	?	-2%	-9%	-6%	10%
CCOC(=O)C1CCN(c2nc(N)c3c(N)nc(SCC(=O)O)cc3c2C#N)CC1	7.1µM*	-1%	29%	0%	-29%
O=C(COC(=O)C1CCCCC1)Nc1cccc(Br)c1	.	-5%	9%	.	-29%
COc1ccc(C=C2CS(=O)(=O)CC(=Cc3ccc(OC)cc3)C2=O)cc1	.	.	-8%	.	.
COc1cccc(CC(=O)Nc2cccc3ccccc23)c1	-8%	-4%	11%	0%	-33%
COCCNc1nc(Nc2ccc(C#N)cc2)c2sccc2n1	.	.	7%	.	.
CC(CN1CCCC1)OC(=O)c1ccc(F)cc1 (configuration not stated)	?	-7%	-8%	0%	-8%
CCn1c(=O)cc(OCC(=O)Nc2nc(C)cs2)c2ccccc21	4%	-18%	-5%	0%	50µM*
COc1cccc(NS(=O)(=O)c2ccc3c(c2)CC(=O)N3)c1	.	-3%	14%	.	-30%
